# Data reported in the supplement of paper PMC7801607.
# Tested on: Plasmodium berghei ANKA liver stage in HepG2-A16-CD81
# Assay: % inhibition of liver stage parasite viability (luciferase); higher = more inhibition
# Details: 5 µM; 48 h
# Procedure: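 Single-concentration screen of the MMV Pandemic Response Box. P. falciparum NF54 asexual blood stages: pLDH assay, 72 h at 37 °C, 2 and 20 µM, n=2. Stage IV/V gametocytes (NF54): luciferase reporter (NF54-Pfs16-GFP-Luc, 48 h), ATP bioluminescence (24 h) and PrestoBlue (48 h) at 1 and 5 µM, n=1. P. berghei liver stage (luciferase in HepG2-A16-CD81, 48 h post infection) at 5 µM, n=4. All normalised to DMSO and kill controls as % inhibition.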
row,SMILES,% inhibition of liver stage parasite viability
1,CC[C@@]1(O)C(=O)OCc2c1cc1n(c2=O)Cc2cc3c(CN(C)C)c(O)ccc3nc2-1,60.8%
2,NC(=O)c1cnccn1,14.3%
3,COc1ccc(COc2cc3oc(=O)c4cc(C(C)O)ccc4c3cc2OC)cc1 (stereo not given),8.21%
4,O=C(/C=C\n1cnc(-c2cc(C(F)(F)F)cc(C(F)(F)F)c2)n1)NNc1ccccn1,16.2%
5,CCCCSc1nc(N)c2[nH]c(=O)c(=O)n(Cc3ccccc3)c2n1,-9.6%
6,CCc1nc2ccccn2c1C(=O)NCc1ccccc1,25.4%
7,O=S(=O)(Nc1cccc2cccnc12)c1ccccc1,0.562%
8,CCCC1(C2CC2)c2cc(Cl)ccc2NC(=O)N1C (stereo not given),-13.9%
9,CC[C@@H]1C(=O)OC[C@@H]1Cc1cncn1C,-7.29%
10,O=C1CCC(N2C(=O)c3ccccc3C2=O)C(=O)N1 (stereo not given),25.6%
11,O=C(Nc1ccc(Cl)c(C(F)(F)F)c1)C(CCCl)C(=O)Nc1ccc(Cl)c(C(F)(F)F)c1,11.8%
12,O=C(O)/C=C/C=C/c1cccc(Oc2cc(Cl)cc(Cl)c2)c1,28.9%
13,CC(C)c1cc2c(cc1S(=O)(=O)O)[C@@]1(C)CCC[C@@](C)(C(=O)O)[C@@H]1CC2,38.5%
14,CC(C)(C)c1cc(C(=O)/C(C#N)=N/Nc2cccc(Cl)c2)no1,51.5%
15,CC(C)(C)OC(=O)NCc1ccc(C(=O)N[C@H]2CCOC2=O)cc1,39.8%
16,N=c1n(CCN2CCCCC2)c2ccccc2n1CC(O)COc1ccc(Cl)cc1Cl (stereo not given),-0.075%
17,Cc1cc(CCCOc2c(C)cc(-c3noc(C(F)(F)F)n3)cc2C)on1,-23.2%
18,O=C(NCc1ccc2c3c(cccc13)C(=O)N2)c1cccs1,17.9%
19,O=C(O)C[C@H]1CC[C@H](c2ccc(-c3ccc(Nc4ccc(C(F)(F)F)nc4)cn3)cc2)CC1,39.5%
20,C[C@H]1[C@@H](c2cccc(C(F)(F)F)c2)OC(=O)N1C(=O)NCc1cncc2ccccc12,63.9%

row,SMILES,% inhibition of liver stage parasite viability
1,CC(C)(C)c1ccc(C(=O)NC(=O)N2CCCc3ccccc32)cc1,15.6%
2,Cc1onc(-c2ccccc2Cl)c1C(=O)N[C@@H]1C(=O)N2[C@@H]1SC(C)(C)[C@@H]2C(=O)O,17.1%
3,COc1cc(Cc2cc(N)nc(N)n2)cc(OC)c1OC,81.6%
4,Nc1nc(O)c(Br)c(-c2ccccc2)n1,5.43%
5,NCCCc1ccccc1C(=O)Nc1ncc([N+](=O)O)s1,7.1%
6,CC1CN(c2ncnc3c2c(-c2ccccc2)cn3-c2ccc(F)cc2)CC(C)O1 (stereo not given),37.1%
7,FC(F)(F)c1cc(C(F)(F)F)c2ccc3nc(-c4nnco4)cn3c2n1,17.6%
8,COc1ccccc1NC(=O)c1ccccc1Sc1ccc([N+](=O)[O-])cc1,27%
9,COc1cc(Cc2cnc(N)nc2N)c2c(c1OC)OC(C1CC1)C=C2 (stereo not given),56.5%
10,CN1CCN(Cc2ccc(-c3cnc4[nH]cc(-c5ccc6[nH]ccc6c5)c4c3)cc2)CC1,33.2%
11,CCCCCCCCCN1C[C@@H](O)[C@H](O)[C@@H](O)[C@@H]1CO,-1.14%
12,CN(O)C(=O)c1cc2c(CN3CCC[C@H]3C(N)=O)cn(Cc3ccc(F)cc3)c2cn1,24.6%
13,[N-]=[N+]=N[C@H]1C[C@H](n2ccc(=O)[nH]c2=O)O[C@@H]1CO,-3.95%
14,Oc1cccc(C(Nc2nccs2)c2ccc3cccnc3c2O)c1 (stereo not given),20.6%
15,CC[C@H]1OC(=O)[C@H](C)[C@@H](O[C@H]2C[C@@](C)(OC)[C@@H](O)[C@H](C)O2)[C@H](C)[C@@H](O[C@@H]2O[C@H](C)C[C@H](N(C)C)[C@H]2O)[C@](C)(O)C[C@@H](C)C(=O)[C@H](C)[C@@H](O)[C@]1(C)O,34%
16,O=C(O)c1ccccc1Sc1ncnc2sc3c(c12)CCC3,-30.6%
17,O=C(Nc1[nH]c(=O)ncc1F)c1ccccc1,24.1%
18,c1cc(CN2CCCNCCNCCCNCC2)ccc1CN1CCCNCCNCCCNCC1,1.46%
19,CC(N)C12CC3CC(CC(C3)C1)C2 (stereo not given),-6%
20,CCCNc1ccc(S(=O)(=O)Nc2cc(C)on2)cc1,32.4%
